“And” between values parts separate entries of the source, which are not always exact repeats. Identical values can stand only once. This is part of a sample that, as a whole, favours compounds with a hit. Of some 83,000 tested, about 20% had one in any assay.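 Results are percent growth after 48 hours of single-concentration exposure. 100 means growth as in untreated cells, lower positive values show inhibition; negative values down to -100 show cell death.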 The source made the active and inactive calls. The calls were made as follows: active = growth percent below 10; inactive = the rest.

The assay has as its system NCI-H226 lung. Description: NCI-60 one-dose screen, 48 h (100 = growth as untreated, 0 = no growth, -100 = all killed). The conditions noted are these: 10 µM unless noted.
Turning to `C=C[C@]1(C)C=C2CC[C@@H]3C(C)(C)C(=O)CC[C@@]3(C)[C@@H]2CC1`, the growth is 126% (inactive).

With `CN(C)CC1(C)Cc2ccsc2C1O` (stereo unspecified), the growth was 105% (inactive).

For the compound `CCN(CC)/C([O-])=c1\cccc\c1=C1\N=C(c2ccccc2)N=C1[n+]1ccc(-c2ccccc2)cc1`, the growth was 94.4% (inactive).

Regarding `Cc1oc2c(Cc3ccc(NC(=O)c4ccc(Cl)cc4)cc3)ncnc2c1C(=O)NO`, the growth was 86.4% (inactive).

Take `COc1cc(CNC(=O)CCCC/C=C/C(C)C)ccc1O`: the growth was 94.2% (inactive) and 92.4% (inactive).

`CC1=C2[C@@H](CC1)[C@]1(C)O[C@@](C(C)C)(C[C@H]1OC(=O)CO)[C@H]2OC(=O)C1CC1c1ccccc1` (stereo partly specified): the growth was 78.2% (inactive).

On to `O=C1OCC2=C1C(c1cccc(C(F)(F)F)c1)c1cc3c(cc1N2CCO)CCC3` (stereo unspecified), for which the growth was 40.2% (inactive).

As for `COc1ccc(/C=N/C2=C(C#N)C(c3ccccc3)c3c(ccc4ccccc34)O2)cc1` (stereo unspecified), the growth is 33.8% (inactive).

As for `O=C(CCl)N(O)c1ccc(/C=C/c2ccccc2)cc1`, the growth was 56.9% (inactive).

Regarding `N#C/C(=C\c1ccc(Br)cc1)n1nnc2c(F)cccc21`, the growth is 25.5% (inactive).

As to `O=C(/C=C/c1ccccc1)c1cccs1`, the growth was 103% (inactive).

As for `COc1ccc(Nc2nn3c(SCC(=O)c4ccc(C)cc4)nnc3s2)cc1`, the growth was 84.8% (inactive).

`CN(Cc1ccccc1)c1nc(Cl)c(C2CC(c3ccc4c(c3)OCO4)=NN2c2cc(Cl)cc(Cl)c2)s1` (stereo unspecified): the growth was 102% (inactive).

`Cc1nnc(NS(=O)(=O)c2ccc(N=Nc3ccc(N)nc3N)cc2)s1`: the growth is 111% (inactive) and 110% (inactive).

Regarding `CC[C@H](C)[C@H](NC(=O)[C@H](CCCCN)NC(=O)[C@H](CCCCN)NC(=O)[C@@H](NC(=O)[C@@H](NC(=O)[C@@H](N)Cc1cnc[nH]1)[C@@H](C)CC)[C@@H](C)CC)C(=O)N[C@@H](CCCNC(=N)N)C(=O)N[C@H](C(=O)N[C@@H](Cc1c[nH]c2ccccc12)C(=O)N[C@@H](Cc1ccc(O)cc1)C(=O)N[C@@H](CCCNC(=N)N)C(=O)N[C@@H](CCCCN)C(=O)N[C@@H](C)C(=O)N[C@@H](Cc1c[nH]c2ccccc12)C(=O)N[C@@H](Cc1cnc[nH]1)C(=O)N[C@H](C(=O)N[C@@H](CC(C)C)C(=O)NCC(=O)N[C@@H](CCCCN)C(=O)N[C@H](C(N)=O)C(C)C)C(C)C)[C@@H](C)O`, the growth was 29.8% (inactive).

Regarding `O=S(=O)(Nc1cc(Sc2cccc3cccnc23)c(O)c2ccccc12)c1ccc(F)cc1`, the growth was 44.3% (inactive).

On to `COc1ccc2c(c1)CCNC21C(=O)Nc2c(Br)cc(Br)cc21` (stereo unspecified), for which the growth is 101% (inactive).

For the compound `CCCn1nc(C(=O)N2CCCCC2)c2c1CCC(N1CCC(c3ccncc3)CC1)C2` (stereo unspecified), the growth was 116% (inactive).

In the case of `C=C1C(=O)O[C@@H]2[C@H]3[C@H](COC(C)=O)[C@@H](OC(C)=O)C[C@H]3C(=C)[C@@H](O)C[C@@H]12`, the growth was 98.8% (inactive).

For the compound `CC(=O)N1N=C(c2ccc(F)cc2)CC1c1sc(N(C)Cc2ccccc2)nc1Cl` (stereo unspecified), the growth was 102% (inactive).

Consider `O=C(/C=C/c1ccc([N+](=O)[O-])cc1)c1ccccc1`, for which the growth is 85% (inactive).

For the compound `COc1ccc(C(CC(=O)c2ccc3c(c2)OCO3)C(=O)O)cc1OC` (stereo unspecified), the growth is 110% (inactive).

For `CCN1CCN(CC(=O)Nc2nc3ccc(NCc4ccc(C)cc4)cc3s2)CC1`, the growth is 72% (inactive).

With `Clc1cccc(Nc2ncnc3ccc(-c4cncc(-n5cnnn5)c4)cc23)c1`, the growth is 73% (inactive).

Regarding `CCc1c2c(nc3ccc(OCc4ccc(B5OC(C)(C)C(C)(C)O5)cc4)cc13)-c1cc3c(c(=O)n1C2)COC(=O)[C@]3(O)CC`, the growth was -44% (active).

Take `COc1ccc(/C=N\Nc2nc(SCC(C)C)nc(-c3ccc(OC)cc3)c2C#N)cc1`: the growth was -14.8% (active).

Take `COc1cc2nc3cc([N+](=O)[O-])ccc3c(NCCNCC(C)(C)O)c2cc1OC`: the growth is -4.58% (active).

In the case of `COc1ccc(C(=O)c2ccc(OC)c(OC)c2OC)cc1`, the growth was 62.8% (inactive) and 53.2% (inactive).

With `N=C1/C(=C2\NC3C=CC=CC3S2)C(c2ccc(Cl)cc2)C2C(=O)N(c3ccccc3)C(=S)N12` (stereo unspecified), the growth was 91.6% (inactive).

Turning to `CC1=CC(C)(C)NC(=S)N1c1ccc(Cl)cc1`, the growth was 99% (inactive) and 103% (inactive).

With `Cc1nn(-c2nc(-c3cc4ccccc4oc3=O)cs2)c(C)c1N=Nc1ccccc1`, the growth was 105% (inactive).

Values taken from PubChem BioAssay (NCI).
